How the values were obtained:
[1] = molecular target: Death-associated protein kinase 1 (Homo sapiens) (UniProt P53355); conditions: at 10 µM
[2] = molecular target: Death-associated protein kinase 2 (Homo sapiens) (UniProt Q9UIK4); conditions: at 1 µM
[3] = molecular target: T1, Serine/threonine-protein kinase DCLK2 (Homo sapiens) (UniProt Q8N568); conditions: at 1 µM
T1 sequence (whole entry): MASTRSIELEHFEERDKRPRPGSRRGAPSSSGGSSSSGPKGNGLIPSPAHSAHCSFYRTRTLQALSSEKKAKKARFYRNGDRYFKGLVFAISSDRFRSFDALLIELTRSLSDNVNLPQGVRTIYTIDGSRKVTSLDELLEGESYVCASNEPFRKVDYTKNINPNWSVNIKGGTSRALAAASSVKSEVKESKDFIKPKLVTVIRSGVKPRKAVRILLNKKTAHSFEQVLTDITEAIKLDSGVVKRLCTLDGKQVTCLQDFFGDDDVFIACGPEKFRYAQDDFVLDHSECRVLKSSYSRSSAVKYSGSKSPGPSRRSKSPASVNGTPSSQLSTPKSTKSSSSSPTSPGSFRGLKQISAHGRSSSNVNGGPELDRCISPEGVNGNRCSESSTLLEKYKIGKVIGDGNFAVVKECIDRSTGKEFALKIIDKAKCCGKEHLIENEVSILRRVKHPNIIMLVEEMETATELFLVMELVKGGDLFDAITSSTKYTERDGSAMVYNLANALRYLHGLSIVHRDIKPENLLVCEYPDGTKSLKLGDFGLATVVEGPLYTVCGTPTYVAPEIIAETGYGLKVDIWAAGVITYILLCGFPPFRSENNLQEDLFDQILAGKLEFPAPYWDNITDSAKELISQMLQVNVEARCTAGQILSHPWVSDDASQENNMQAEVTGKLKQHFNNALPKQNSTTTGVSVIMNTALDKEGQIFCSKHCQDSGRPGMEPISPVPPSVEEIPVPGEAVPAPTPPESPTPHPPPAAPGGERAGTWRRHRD

[4] = molecular target: T1, Serine/threonine-protein kinase DCLK2 (Homo sapiens); conditions: at 10 µM
[5] = molecular target: T2, Discoidin domain-containing receptor 2 (Homo sapiens) (UniProt Q16832); conditions: at 1 µM
T2 sequence (whole entry): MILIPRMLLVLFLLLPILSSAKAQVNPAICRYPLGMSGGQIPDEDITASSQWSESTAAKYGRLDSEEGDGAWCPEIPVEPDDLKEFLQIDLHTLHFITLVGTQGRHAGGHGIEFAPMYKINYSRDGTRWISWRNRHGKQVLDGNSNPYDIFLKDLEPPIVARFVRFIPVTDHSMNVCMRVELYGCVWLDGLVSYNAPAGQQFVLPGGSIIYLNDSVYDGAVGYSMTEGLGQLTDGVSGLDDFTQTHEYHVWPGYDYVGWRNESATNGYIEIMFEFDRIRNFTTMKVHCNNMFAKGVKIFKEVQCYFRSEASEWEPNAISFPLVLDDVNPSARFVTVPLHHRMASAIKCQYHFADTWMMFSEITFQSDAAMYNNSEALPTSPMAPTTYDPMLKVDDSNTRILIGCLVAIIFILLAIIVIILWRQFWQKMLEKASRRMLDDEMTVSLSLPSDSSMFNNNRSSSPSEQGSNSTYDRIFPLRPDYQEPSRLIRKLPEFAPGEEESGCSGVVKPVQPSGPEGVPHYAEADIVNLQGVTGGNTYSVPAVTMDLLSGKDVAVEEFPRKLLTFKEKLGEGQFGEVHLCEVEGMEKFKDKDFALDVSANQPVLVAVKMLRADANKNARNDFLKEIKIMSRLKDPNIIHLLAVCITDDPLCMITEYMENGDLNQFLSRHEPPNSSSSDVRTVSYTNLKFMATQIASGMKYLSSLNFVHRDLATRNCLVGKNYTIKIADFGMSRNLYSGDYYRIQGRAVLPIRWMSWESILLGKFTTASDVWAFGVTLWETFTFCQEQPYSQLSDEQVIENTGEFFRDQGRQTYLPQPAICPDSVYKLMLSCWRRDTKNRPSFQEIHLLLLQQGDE

[6] = molecular target: T2, Discoidin domain-containing receptor 2 (Homo sapiens); conditions: at 10 µM
[7] = molecular target: T3, Myotonin-protein kinase (Homo sapiens) (UniProt Q09013); conditions: at 1 µM
T3 sequence (whole entry): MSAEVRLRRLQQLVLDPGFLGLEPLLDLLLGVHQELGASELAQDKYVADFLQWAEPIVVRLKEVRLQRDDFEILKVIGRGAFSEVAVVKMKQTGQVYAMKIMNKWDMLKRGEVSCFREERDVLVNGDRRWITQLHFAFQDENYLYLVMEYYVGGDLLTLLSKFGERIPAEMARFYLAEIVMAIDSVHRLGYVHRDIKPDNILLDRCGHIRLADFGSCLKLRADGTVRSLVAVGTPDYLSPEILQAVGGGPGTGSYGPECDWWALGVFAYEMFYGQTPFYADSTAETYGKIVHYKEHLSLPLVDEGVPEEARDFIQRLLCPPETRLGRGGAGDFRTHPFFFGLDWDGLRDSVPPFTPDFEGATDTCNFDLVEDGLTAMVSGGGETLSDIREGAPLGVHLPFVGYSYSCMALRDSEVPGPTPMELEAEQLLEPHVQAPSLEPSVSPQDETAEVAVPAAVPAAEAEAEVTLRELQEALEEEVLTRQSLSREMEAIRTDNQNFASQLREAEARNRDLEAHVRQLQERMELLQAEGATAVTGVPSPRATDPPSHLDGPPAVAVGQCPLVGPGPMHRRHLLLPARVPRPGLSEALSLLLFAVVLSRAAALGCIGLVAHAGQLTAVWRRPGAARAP

[8] = molecular target: T4, Dual specificity tyrosine-phosphorylation-regulated kinase 2 (Homo sapiens) (UniProt Q92630); conditions: at 1 µM
T4 sequence (whole entry): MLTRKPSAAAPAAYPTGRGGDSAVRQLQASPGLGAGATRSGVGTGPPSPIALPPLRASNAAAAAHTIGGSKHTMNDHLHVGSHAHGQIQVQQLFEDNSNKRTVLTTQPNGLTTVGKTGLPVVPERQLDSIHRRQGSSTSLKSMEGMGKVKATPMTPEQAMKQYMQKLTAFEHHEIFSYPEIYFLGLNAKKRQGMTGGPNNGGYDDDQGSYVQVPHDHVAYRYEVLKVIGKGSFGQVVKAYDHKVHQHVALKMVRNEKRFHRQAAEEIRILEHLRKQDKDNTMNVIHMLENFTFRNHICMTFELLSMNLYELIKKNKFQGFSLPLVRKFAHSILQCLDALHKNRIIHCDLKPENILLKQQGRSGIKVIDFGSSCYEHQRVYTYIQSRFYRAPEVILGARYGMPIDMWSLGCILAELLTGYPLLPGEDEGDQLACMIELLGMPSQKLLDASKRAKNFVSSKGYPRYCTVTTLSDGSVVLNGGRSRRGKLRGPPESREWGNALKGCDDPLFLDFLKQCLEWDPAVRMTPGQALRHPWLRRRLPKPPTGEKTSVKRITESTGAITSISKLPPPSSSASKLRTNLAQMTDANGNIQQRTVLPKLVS

[9] = molecular target: T4, Dual specificity tyrosine-phosphorylation-regulated kinase 2 (Homo sapiens); conditions: at 10 µM
[10] = molecular target: T5, Ephrin type-A receptor 1 (Homo sapiens) (UniProt P21709); conditions: at 1 µM
T5 sequence (whole entry): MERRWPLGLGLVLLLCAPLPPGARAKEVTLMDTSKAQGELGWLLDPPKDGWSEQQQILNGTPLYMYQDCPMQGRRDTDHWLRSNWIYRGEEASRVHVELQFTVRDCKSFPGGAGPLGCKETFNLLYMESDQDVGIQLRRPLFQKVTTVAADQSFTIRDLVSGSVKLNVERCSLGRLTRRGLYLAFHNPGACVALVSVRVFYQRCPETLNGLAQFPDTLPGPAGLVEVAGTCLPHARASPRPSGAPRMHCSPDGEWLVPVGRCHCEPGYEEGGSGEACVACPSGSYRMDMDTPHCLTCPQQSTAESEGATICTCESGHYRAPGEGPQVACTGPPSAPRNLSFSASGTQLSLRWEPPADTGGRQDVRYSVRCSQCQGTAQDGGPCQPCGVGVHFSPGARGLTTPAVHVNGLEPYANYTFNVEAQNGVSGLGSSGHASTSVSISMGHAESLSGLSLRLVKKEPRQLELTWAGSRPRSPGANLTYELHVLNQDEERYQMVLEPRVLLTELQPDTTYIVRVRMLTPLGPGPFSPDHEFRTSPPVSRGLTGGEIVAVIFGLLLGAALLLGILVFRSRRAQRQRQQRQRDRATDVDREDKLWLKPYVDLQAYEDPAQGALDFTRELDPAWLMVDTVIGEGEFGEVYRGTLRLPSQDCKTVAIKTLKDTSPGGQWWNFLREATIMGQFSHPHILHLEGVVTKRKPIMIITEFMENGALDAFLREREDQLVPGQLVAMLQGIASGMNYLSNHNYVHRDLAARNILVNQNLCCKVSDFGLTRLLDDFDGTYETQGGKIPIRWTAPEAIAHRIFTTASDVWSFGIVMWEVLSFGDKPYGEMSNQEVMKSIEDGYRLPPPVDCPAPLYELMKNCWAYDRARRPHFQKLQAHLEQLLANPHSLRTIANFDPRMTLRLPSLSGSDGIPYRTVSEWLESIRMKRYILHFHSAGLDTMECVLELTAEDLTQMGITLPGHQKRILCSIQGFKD

[11] = molecular target: T5, Ephrin type-A receptor 1 (Homo sapiens); conditions: at 10 µM
[12] = molecular target: Ephrin type-A receptor 2 (Homo sapiens) (UniProt P29317); conditions: at 1 µM
[13] = molecular target: Ephrin type-A receptor 2 (Homo sapiens) (UniProt P29317); conditions: at 10 µM
[14] = molecular target: Death-associated protein kinase 2 (Homo sapiens) (UniProt Q9UIK4); conditions: at 10 µM
[15] = molecular target: T3, Myotonin-protein kinase (Homo sapiens); conditions: at 10 µM
[16] = molecular target: T6, Ephrin type-A receptor 3 (Homo sapiens) (UniProt P29320); conditions: at 1 µM
T6 sequence (whole entry): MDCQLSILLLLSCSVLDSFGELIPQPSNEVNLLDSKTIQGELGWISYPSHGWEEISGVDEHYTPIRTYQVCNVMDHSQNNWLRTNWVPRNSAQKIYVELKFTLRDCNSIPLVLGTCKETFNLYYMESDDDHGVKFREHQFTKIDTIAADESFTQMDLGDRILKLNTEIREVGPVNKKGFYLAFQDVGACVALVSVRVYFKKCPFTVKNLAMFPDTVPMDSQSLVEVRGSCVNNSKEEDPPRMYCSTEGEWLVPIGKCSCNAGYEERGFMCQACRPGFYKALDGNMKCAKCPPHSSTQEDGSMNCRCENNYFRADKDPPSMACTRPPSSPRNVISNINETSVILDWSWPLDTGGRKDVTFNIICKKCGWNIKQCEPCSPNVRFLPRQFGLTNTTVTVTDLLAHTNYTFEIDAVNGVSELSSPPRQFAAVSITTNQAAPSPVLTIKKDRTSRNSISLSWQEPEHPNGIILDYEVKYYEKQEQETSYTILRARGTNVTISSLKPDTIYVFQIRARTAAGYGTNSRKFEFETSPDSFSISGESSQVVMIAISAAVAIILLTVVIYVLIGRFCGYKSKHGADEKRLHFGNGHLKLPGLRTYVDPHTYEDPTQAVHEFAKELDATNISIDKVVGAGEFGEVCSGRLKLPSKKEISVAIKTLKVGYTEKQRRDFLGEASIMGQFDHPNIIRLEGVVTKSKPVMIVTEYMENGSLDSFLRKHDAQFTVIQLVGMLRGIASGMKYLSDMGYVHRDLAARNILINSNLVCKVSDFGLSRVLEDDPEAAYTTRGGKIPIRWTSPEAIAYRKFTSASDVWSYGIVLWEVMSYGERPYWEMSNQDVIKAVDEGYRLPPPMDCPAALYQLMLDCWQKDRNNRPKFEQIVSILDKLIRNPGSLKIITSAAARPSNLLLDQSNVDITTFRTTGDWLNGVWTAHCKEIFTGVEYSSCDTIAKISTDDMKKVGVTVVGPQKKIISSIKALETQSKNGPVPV

Sequence of Death-associated protein kinase 1 (Homo sapiens) (P53355 whole entry, looked up): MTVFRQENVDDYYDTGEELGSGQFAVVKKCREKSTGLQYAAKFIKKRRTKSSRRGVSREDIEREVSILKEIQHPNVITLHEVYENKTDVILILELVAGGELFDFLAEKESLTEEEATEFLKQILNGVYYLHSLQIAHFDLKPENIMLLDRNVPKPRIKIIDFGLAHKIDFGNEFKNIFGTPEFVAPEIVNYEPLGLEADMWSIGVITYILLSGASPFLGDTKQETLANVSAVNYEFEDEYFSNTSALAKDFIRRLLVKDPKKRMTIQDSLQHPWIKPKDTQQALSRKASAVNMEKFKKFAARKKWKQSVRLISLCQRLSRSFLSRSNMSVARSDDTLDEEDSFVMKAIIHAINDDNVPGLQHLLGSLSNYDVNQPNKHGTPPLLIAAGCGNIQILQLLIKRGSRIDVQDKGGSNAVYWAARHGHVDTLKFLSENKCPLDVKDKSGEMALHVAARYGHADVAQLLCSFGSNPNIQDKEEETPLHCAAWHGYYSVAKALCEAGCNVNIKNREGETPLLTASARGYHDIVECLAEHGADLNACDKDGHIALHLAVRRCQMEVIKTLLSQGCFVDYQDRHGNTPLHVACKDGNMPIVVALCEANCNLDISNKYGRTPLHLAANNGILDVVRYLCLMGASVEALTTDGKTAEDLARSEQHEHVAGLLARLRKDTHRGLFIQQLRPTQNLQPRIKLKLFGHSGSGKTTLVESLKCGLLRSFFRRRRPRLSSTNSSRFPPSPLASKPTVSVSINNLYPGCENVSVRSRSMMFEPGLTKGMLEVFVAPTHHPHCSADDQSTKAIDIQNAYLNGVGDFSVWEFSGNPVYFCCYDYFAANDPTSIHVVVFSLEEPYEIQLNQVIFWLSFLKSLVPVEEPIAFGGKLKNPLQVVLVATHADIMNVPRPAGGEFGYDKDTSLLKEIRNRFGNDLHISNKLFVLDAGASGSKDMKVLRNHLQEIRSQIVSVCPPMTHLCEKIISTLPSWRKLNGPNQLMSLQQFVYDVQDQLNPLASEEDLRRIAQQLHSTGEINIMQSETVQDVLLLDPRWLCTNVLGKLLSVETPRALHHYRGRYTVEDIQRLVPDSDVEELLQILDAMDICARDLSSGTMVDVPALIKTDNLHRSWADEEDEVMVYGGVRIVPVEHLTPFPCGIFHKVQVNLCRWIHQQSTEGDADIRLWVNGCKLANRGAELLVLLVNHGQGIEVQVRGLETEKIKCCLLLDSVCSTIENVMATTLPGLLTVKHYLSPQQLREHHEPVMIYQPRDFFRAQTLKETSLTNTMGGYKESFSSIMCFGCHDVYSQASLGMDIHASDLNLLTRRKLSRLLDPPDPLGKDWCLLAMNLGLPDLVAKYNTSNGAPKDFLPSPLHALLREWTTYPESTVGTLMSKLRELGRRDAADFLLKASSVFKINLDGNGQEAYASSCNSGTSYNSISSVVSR
Sequence of Death-associated protein kinase 2 (Homo sapiens) (Q9UIK4 whole entry, looked up): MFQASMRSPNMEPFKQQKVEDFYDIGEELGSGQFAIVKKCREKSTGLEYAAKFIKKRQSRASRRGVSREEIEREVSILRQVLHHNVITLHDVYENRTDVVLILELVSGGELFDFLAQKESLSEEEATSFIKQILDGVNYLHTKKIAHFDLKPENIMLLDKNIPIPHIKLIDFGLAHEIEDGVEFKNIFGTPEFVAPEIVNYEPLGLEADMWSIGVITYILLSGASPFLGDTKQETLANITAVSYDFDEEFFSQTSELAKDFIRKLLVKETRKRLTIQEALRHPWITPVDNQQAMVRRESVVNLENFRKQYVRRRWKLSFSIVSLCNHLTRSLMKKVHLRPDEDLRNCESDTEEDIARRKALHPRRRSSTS
Sequence of Ephrin type-A receptor 2 (Homo sapiens) (P29317 whole entry): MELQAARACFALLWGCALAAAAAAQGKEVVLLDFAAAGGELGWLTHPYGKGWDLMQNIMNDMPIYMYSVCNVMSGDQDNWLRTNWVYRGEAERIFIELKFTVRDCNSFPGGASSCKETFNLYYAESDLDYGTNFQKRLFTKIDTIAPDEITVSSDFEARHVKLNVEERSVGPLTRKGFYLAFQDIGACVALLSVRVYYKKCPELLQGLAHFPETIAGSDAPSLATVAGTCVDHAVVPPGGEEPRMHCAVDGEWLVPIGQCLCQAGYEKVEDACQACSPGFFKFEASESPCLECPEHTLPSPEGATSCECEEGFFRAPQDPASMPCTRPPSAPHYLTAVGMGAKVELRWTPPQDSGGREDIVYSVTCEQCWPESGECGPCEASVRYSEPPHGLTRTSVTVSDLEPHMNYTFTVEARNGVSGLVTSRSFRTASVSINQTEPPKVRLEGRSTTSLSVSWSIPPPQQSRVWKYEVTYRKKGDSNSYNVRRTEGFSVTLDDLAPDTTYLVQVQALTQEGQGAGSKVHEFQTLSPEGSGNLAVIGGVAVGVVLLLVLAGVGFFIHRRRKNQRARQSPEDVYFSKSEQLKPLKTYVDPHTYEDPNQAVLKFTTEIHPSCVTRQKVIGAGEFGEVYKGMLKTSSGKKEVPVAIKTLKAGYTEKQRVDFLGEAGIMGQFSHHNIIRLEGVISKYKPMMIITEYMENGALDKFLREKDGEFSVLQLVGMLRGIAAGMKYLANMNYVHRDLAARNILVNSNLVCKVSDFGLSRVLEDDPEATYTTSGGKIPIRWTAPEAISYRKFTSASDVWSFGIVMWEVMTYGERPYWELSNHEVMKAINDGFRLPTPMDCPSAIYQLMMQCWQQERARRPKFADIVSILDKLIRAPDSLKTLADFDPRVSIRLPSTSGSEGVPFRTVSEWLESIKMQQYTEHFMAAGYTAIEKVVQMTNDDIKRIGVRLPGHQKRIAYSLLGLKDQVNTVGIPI

Structure (SMILES)	residual activity [1] [%]	residual activity [2] [%]	residual activity [3] [%]	residual activity [4] [%]	residual activity [5] [%]	residual activity [6] [%]	residual activity [7] [%]	residual activity [8] [%]	residual activity [9] [%]	residual activity [10] [%]	residual activity [11] [%]	residual activity [12] [%]	residual activity [13] [%]	residual activity [14] [%]	residual activity [15] [%]	residual activity [16] [%]
O=C(c1ccccc1)c1ccc(N2CCOCC2)cc1O	100	89	64	93	111	93	138	100	93	88	95	99	95	–	–	–
CC(C)[C@H](CO)Nc1nc(Nc2cc(N)cc(Cl)c2)c2ncn(C(C)C)c2n1	80	99	94	95	95	88	87	94	74	95	11	88	29	97	90	93
O=C(CCCc1ccc(-c2ccccc2F)cc1)Nc1ccc(O)cc1	105	102	133	192	99	111	108	105	91	93	86	97	–	99	97	99
